Results published in the supplement of paper PMC13380429.

Tested on: Vero E6 infected with SARS-CoV-2
Assay: inhibition of SARS-CoV-2 cytopathic effect; higher = more antiviral protection, active = above 15
Conditions: 48 h

Measured: inhibition of SARS-CoV-2 cytopathic effect

C[C@@H](O)[C@H]1C(=O)N2C(C(=O)O)=C(S[C@@H]3CN[C@H](C(=O)Nc4cccc(C(=O)O)c4)C3)[C@H](C)[C@H]12 [ertapenem]
inactive: 1 nM 0.22% | 8.33 nM 3.19% | 100 nM 1.71% | 833.33 nM 2.2% | 10000 nM 2.62%

CO[C@@H]1[C@@H](OC(N)=O)[C@@H](O)[C@H](Oc2ccc3c(O)c(NC(=O)c4ccc(O)c(CC=C(C)C)c4)c(=O)oc3c2C)OC1(C)C [novobiocin]
inactive: 1 nM -2.55% | 8.33 nM -2.69% | 100 nM 2.34% | 833.33 nM 0.52% | 10000 nM 0.14%

O=C(Nc1cc(C(F)(F)F)cc(C(F)(F)F)c1)Nc1c(Br)cc(Br)cc1-c1nnn[nH]1
inactive: 1 nM 1.22% | 8.33 nM 1.04% | 100 nM -0.61% | 833.33 nM -2.22% | 10000 nM -3.2%

N#Cc1ccc2[nH]cc(CCCCN3CCN(c4ccc5oc(C(N)=O)cc5c4)CC3)c2c1 [vilazodone]
inactive: 1 nM 0.76% | 8.33 nM 1.07% | 100 nM 0.51% | 833.33 nM 1.56% | 10000 nM -3.06%

CNC(=S)C1(c2ccccn2)CCCS1 (stereo not given) [picartamide]
inactive: 1 nM -4.38% | 8.33 nM 0.23% | 100 nM -0.26% | 833.33 nM 2.39% | 10000 nM 6.75%

CCn1cc(C(=O)O)c(=O)c2cc(F)c(N3CCNCC3)cc21 [norfloxacin]
inactive: 1 nM 2.7% | 8.33 nM 2.29% | 100 nM 3.02% | 833.33 nM -0.29% | 10000 nM 3.46%
